Activity calls are given as the source filed them. Calls follow the shape of the dose curve; as a rule, active = well fitted curve in the direction sought with a large enough effect (not every such curve was filed as active); inconclusive = small, poorly fitted or top-dose-only effect, or effect the other way, or another doubt; inactive = no such curve, though single readings can be large or run the other way.
What follows are molecules tested against Pyruvate kinase PKM (Homo sapiens) (UniProt P14618) (assay: qHTS Assay for Activators of Human Muscle Pyruvate Kinase (AID 954)). Settings: purified human muscle pyruvate kinase, luciferase-coupled luminescence, 1 h; series mostly up to 57.5 µM.
Sequence of Pyruvate kinase PKM (Homo sapiens) (P14618 whole entry, looked up): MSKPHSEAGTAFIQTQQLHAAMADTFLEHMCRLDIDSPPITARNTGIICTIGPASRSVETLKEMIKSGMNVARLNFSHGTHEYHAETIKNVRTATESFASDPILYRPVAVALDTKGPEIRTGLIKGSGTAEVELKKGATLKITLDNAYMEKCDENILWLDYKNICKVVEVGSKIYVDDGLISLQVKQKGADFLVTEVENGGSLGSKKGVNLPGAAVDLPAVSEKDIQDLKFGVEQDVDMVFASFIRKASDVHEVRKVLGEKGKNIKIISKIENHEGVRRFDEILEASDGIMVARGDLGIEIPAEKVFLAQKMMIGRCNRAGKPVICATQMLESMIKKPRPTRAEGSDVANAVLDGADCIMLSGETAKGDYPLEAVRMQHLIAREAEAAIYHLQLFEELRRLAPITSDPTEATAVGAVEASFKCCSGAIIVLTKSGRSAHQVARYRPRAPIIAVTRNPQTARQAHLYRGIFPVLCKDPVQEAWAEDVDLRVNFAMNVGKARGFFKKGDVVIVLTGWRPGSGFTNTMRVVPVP
Method in brief: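 Enzyme was run at intermediate activity so both inhibitors and activators could be detected. ATP formed from ADP and PEP by 0.1 nM human PKM2 during a 1 h room-temperature incubation was quantified by coupled luciferase luminescence.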

Compound	outcome
COCC(=O)O[C@]1(CCN(C)CCCc2nc3ccccc3[nH]2)CCc2cc(F)ccc2[C@@H]1C(C)C	inactive
CN1CCN(C2=Nc3ccccc3Oc3ccc(Cl)cc32)CC1	inactive
CCCC(C(=O)OCCN(CC)CC)(c1ccccc1)c1ccccc1	inactive
CCn1cc(C(=O)O)c(=O)c2cc3c(cc21)OCO3	inactive
FC(F)(F)c1ccccc1-n1ccnc1	inactive
C[N+](C)(C)CCOC(N)=O	inactive
CSc1ccc(C(=O)c2[nH]c(=O)[nH]c2C)cc1	inactive
COC(=O)[C@@H](N)Cc1ccc(O)c(O)c1	inactive
CNCCCN1c2ccccc2CCc2ccccc21	inactive
CC(=O)Oc1cc(C(C)C)c(OCCN(C)C)cc1C	inactive
CCC(=O)c1ccc2c(c1)N(CCCN(C)C)c1ccccc1S2	inactive
CC(=O)Nc1nnc(S(N)(=O)=O)s1	inactive
C[C@H](CS)C(=O)N1CCC[C@H]1C(=O)O	inactive
CN(C)CCOC(=O)COc1ccc(Cl)cc1	inactive
O=C(O)CN(CCOCCOCCN(CC(=O)O)CC(=O)O)CC(=O)O	inactive
CCN1CCc2nc(N)oc2CC1	inactive
O=C(O)CCCCCCCC(=O)O	inactive
CCO/C([O-])=N/c1c[n+](N2CCOCC2)no1	inactive
Cc1ccc(=O)n(-c2ccccc2)c1	inactive
CCc1cccc(N(C)C(N)=Nc2cccc3ccccc23)c1	inactive
CCN(CC)CCOCCOC(=O)C1(c2ccccc2)CCCC1	inactive
O=C(CCNNC(=O)c1ccncc1)NCc1ccccc1	inactive
CCN(CC)CC(=O)Nc1c(C)cccc1C	inactive
Cc1ccc(S(=O)(=O)NC(=O)NN2CCCCCC2)cc1	inactive
CCn1nc(C(=O)O)c(=O)c2cc3c(cc21)OCO3	inactive
CN(C)C(=O)Oc1cccc([N+](C)(C)C)c1	inactive
CCOC(=O)c1cnc2c(cnn2CC)c1NN=C(C)C	inactive
CC1=NS(=O)(=O)c2cc(Cl)ccc2N1	inactive
CCCCNc1c(C(=O)OCC)c(C)nc2c1cnn2CC	inactive

From PubChem BioAssay (NCATS)
